This is part of a sample that, as a whole, favours compounds with a hit. Of some 79,000 tested, about 15% had one in any assay. Values without a mark were called inactive. Cut-off read from the data, not from the text of the source: active = growth inhibition above about 70%; inactive = the rest. Where a SMILES comes first, the peptide text is derived from it. The star is where a group is joined. Trt = c1ccc(C(c2ccccc2)(c2ccccc2)*)cc1; Benzhydryl = c1ccc(C(c2ccccc2)*)cc1; Cbz = O=C(OCc1ccccc1)*
Assay: NCI Yeast Anticancer Drug Screen. Data for the bub3 strain (AID 167)
Details: S. cerevisiae bub3 mutant strain, at 50.0 µM, active compounds read high
Protocol: Growth inhibition of yeast strains with defined genetic alterations is measured as a screen for potential anti-cancer activity. Selected strains with alterations in DNA damage repair or cell cycle control were exposed to compounds and growth inhibition was measured relative to vehicle treated controls. The strain used in this assay is bub3

Row | Structure (SMILES) | growth inhibition [%]
1 | CC(=O)OCC(=O)C1(O)CCC2C3CCC4=CC(=O)CCC4(C)C3(SC#N)CC(=O)C21C (stereo not given) | 11.8
2 | CC(=O)NC(Cc1ccc(OC(C)=O)c(OC(C)=O)c1)C(C)=O (stereo not given) | -10.6
3 | N#Cc1cc(-c2ccccc2)c[nH]c1=O | -1.25
4 | COc1ccc2c(c1)OC1(OCCO1)[C@@H]1C2CC[C@@]2(C)C1CCC21OCCO1 (stereo not given in full) | 15.8
5 | O=C(CCCCCCC(=O)ON1C(=O)CCC1=O)ON1C(=O)CCC1=O | -24.4
6 | O=C1OCC(Cc2ccc3c(c2)OCO3)[C@H]1Cc1ccc(O)cc1 (stereo not given in full) | 19.3
7 | C=C1C(=O)O[C@H]2[C@@H](O)[C@H](C)CCC[C@]3(C)O[C@H]3CC[C@@]3(C)O[C@@H]3C[C@@H]12 | 61.1
8 | Cc1cc(C)c(SSc2c(C)cc(C)cc2C)c(C)c1 | 7.6
9 | O=[N+]([O-])c1ccc(/C=N/Nc2cnnc(Cl)c2Cl)cc1 | 2.45
10 | O=[N+]([O-])c1cccc(/C=N\NS(=O)(=O)c2ccc(Cl)cc2)c1O | -38.4
11 | O=S(Cc1ccccc1)/C(=C/NC(=S)N=Nc1c(O)[nH]c2ccccc12)c1ccccc1 (stereo not given) | -4.1
12 | COC(=O)C(Cc1ccccc1)NC(=O)C(Cc1ccccc1)NC(=O)CNC(=O)C(CSC(c1ccccc1)c1ccccc1)NC(=O)C(CSC(c1ccccc1)(c1ccccc1)c1ccccc1)NC(=O)OCc1ccccc1 (stereo not given) (Cbz-C(Trt)C(Benzhydryl)GFF-OMe; configuration not given here) | -9.8
13 | Cc1nc2nn[nH]n2c(=O)c1CCO | -6.95
14 | Cc1c2c(n3c(nc4ccccc43)c1C#N)N(c1ccc(Cl)cc1)CC2 | -6.4
15 | c1cc2c3c(c1)CCC3CCC2 (stereo not given) | -35
16 | C=CCN(CC=C)C(=S)NC(=O)c1ccccc1 | 28.3
17 | CCOC(=O)CCC(NC(=O)c1ccc(NC)c([N+](=O)[O-])c1)C(=O)OCC (stereo not given) | 4
18 | O=C(CCSCCC(=O)N/N=C/c1ccccc1F)N/N=C\c1ccccc1F | 24.4
19 | CNC(=S)N(C)/N=C/c1ccccc1 | -7.15
20 | CN1C(=O)C2C(C1=O)[C@H]1c3ccccc3C=CN1[C@@H]2C(=O)c1ccccc1 (stereo not given in full) | -3.8

Row | Structure (SMILES) | growth inhibition [%]
21 | COC(=O)C1OC(O[C@H]2CC[C@]3(C)[C@H]4CC=C5[C@@H]6CC(C)(C)CC[C@]6(C(=O)OC6OCC(O)C(O)C6OC6OC(C)C(OC7OCC(O)C(O)C7O)C(OC7OCC(O)(CO)C7O)C6O)[C@H](O)C[C@@]5(C)[C@]4(C)CC[C@H]3C2(C)C)C(O)C(O)C1O (stereo not given in full) | 13.6
22 | COc1ccc2c(ccc3[nH]c4c(C)cnc(NCCCN)c4c32)c1 | -17.4
23 | CCOCC(=O)NC1Cc2cc(OC)c(OC)cc2C1O (stereo not given) | 2.15
24 | N#CNC(N)=Nc1ccc(Cl)cc1 | -19.6
25 | C(#CC(Sc1ccccc1)=C(Sc1ccccc1)Sc1ccccc1)Sc1ccccc1 | 5.6
26 | CC1(c2ccc(-c3ccccc3)cc2)NC(=O)NC1=O (stereo not given) | -4.85
27 | CC(C)(C)n1nc(C2CC2)cc1NC(=O)Nc1ccc(Cl)cc1 | -2.55
28 | OC(CNC1CCCCC1)(c1ccccc1)c1ccccc1 | 30.2
29 | O=C1CC[C@H]2[C@@H]3N1c1ccccc1[C@@]31CCN3C/C(=C/CBr)[C@@H]2C[C@H]31 | -1.8
30 | Nc1nc(N)c2ncn(Cc3c(Cl)cccc3Cl)c2n1 | 4.15
31 | CC(C)OCC(O)CNCCN (stereo not given) | -21
32 | CSC(=S)/C(=C/Nc1ccccn1)c1ccccc1 | 37.8
33 | CC1(C)N=C(C(N)=O)c2ncn(CCCO)c2N1 | -0.35
34 | COc1ccc(/C=C2/CSCC3=C2NC(=S)NC3c2ccc(OC)c(OC)c2OC)c(OC)c1OC (stereo not given) | 48.4
35 | CN(C)c1nnnn1-c1c(N)n(C)c(=O)n(C)c1=O | -26.8
36 | N#CCCN(CCC#N)Cc1ccc2c(O)c(CN(CCC#N)CCC#N)ccc2c1O | -0.15
37 | Cn1nc(-c2ccccc2)c(N=[N+]=[N-])cc1=O | -10.9
38 | N#CC(CCc1ccccc1)(c1ccccc1)c1ccccc1 | 9.5
39 | O=C(/C(N=Nc1ccccc1)=C(\O)c1ccccc1)c1ccccc1 | 7.05
40 | CC1(Cn2ccc(=O)[nH]c2=O)CC(C2(C)OCCO2)C(=O)O1 (stereo not given) | -19

Source: PubChem BioAssay (NCI)
